From PubChem BioAssay (NCATS)
Inconclusive results are not listed. Where a call stands in place of a potency, no number is given. Activity calls are given as the source filed them. Unless noted, calls come from the whole dose curve; as a rule, active = well fitted curve in the direction sought with a large enough effect; inconclusive = small, poorly fitted or top-dose-only effect, or another doubt; inactive = no such curve, though single readings can be large; an effect the other way counts as inactive or inconclusive.

molecular target: Cytochrome P450 3A4 (Homo sapiens) (UniProt P08684); test: qHTS Assay for Inhibitors and Substrates of Cytochrome P450 3A4 (AID 884); conditions: recombinant CYP3A4, Luciferin-PPXE luminescence; series mostly up to 57.1 µM; note: potency is the fitted concentration of half-maximal effect; nearly all actives have a fitted effect of over 50% in size
Sequence (P08684 whole entry, looked up): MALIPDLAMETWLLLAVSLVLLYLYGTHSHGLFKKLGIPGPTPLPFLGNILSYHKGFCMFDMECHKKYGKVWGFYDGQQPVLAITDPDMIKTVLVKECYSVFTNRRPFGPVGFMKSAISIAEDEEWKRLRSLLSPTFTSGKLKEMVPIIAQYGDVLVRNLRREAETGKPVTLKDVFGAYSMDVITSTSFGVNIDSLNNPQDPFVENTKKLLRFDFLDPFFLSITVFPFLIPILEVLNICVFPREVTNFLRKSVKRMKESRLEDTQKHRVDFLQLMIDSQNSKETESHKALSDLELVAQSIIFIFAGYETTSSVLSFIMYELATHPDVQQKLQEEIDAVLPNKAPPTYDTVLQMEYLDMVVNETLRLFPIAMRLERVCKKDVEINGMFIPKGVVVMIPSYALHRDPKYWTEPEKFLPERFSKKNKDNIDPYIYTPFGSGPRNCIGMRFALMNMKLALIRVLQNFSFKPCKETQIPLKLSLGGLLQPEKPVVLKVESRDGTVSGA
Summary of the method: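 20 nM human CYP3A4 with 25 uM Luciferin-PPXE (at KM) in 200 mM KPO4, preincubated 10 min with compound; NADPH regeneration started a 60 min RT reaction. Luciferin detected by luminescence, normalized to 57 uM ketoconazole as full inhibition.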

Compound	Potency
c1cc2c(cc1[C@H]1OC[C@@H]3[C@H]1CO[C@H]3c1ccc3c(c1)OCO3)OCO2	0.794 µM (active)
CC(C)[C@]1(NC(=O)[C@@H]2C=C3c4cccc5[nH]cc(c45)C[C@H]3N(C)C2)O[C@@]2(O)C3CCCN3C(=O)[C@H](Cc3ccccc3)N2C1=O (some centres not stated)	1 µM (active)
COc1cc2c(cc1OC)-c1c(O)c(OC)cc3c1[C@H](C2)N(C)CC3	7.94 µM (active)

molecular target: Cytochrome P450 3A4 (Homo sapiens) (UniProt P08684); test: qHTS Assay for Activators of Cytochrome P450 3A4 (AID 885); conditions: recombinant CYP3A4, Luciferin-PPXE luminescence, 60 min; series mostly up to 57.1 µM; note: nearly all actives have a fitted effect of over 65% in size
Summary of the method: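 20nM CYP3A4 + 25uM Luciferin-PPXE (=KM), 200mM KPO4; cpd 10 min RT; NADPH regen, 60 min RT; stop w/ detection buffer, 20 min; luminescence. Normalized to 57 uM ketoconazole.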

Compound	Potency
CN1C[C@@H](CO)C=C2c3cccc4[nH]cc(c34)CC21 (some centres not stated)	inactive
c1cc2c(cc1[C@H]1OC[C@@H]3[C@H]1CO[C@H]3c1ccc3c(c1)OCO3)OCO2	inactive
CC(C)[C@]1(NC(=O)[C@@H]2C=C3c4cccc5[nH]cc(c45)C[C@H]3N(C)C2)O[C@@]2(O)C3CCCN3C(=O)[C@H](Cc3ccccc3)N2C1=O (some centres not stated)	inactive
COC1=C[C@H]2[C@H]3Cc4ccc(OC)c(O)c4[C@@]2(CCN3C)CC1=O	inactive
CN(C)C1C(=O)C(C(N)=O)=C(O)[C@@]2(O)C(=O)C3=C(O)c4c(O)cccc4[C@@](C)(O)C3C[C@@H]12 (some centres not stated)	inactive
CN1Cc2c(ccc3c2OCO3)C2C(O)Cc3cc4c(cc3C21)OCO4 (configuration not stated)	inactive
COC(C)C(O)(C(=O)OC1=CCN2CC[C@H](O)[C@H]12)C(C)C (some centres not stated)	inactive
COc1cc2c(cc1OC)-c1c(O)c(OC)cc3c1[C@H](C2)N(C)CC3	inactive

molecular target: DNA dC->dU-editing enzyme APOBEC-3G (Homo sapiens) (UniProt Q9HC16); test: qHTS for inhibitors of Vif-A3G interactions: Validation (AID 588379); conditions: Vif-A3G protein interaction assay; series mostly up to 46.1 µM
Sequence (Q9HC16 whole entry, looked up): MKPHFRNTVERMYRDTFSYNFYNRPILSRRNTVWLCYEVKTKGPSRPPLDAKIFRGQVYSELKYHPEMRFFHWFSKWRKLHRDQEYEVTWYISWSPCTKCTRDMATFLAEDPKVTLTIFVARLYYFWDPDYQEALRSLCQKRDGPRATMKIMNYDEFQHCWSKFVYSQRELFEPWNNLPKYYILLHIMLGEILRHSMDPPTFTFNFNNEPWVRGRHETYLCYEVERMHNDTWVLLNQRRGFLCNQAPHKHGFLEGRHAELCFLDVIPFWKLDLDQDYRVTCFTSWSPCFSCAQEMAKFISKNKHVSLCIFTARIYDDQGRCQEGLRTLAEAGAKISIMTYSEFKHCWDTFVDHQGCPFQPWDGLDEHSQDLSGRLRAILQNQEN
Summary of the method: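 HeLa cells stably expressing Vif and A3G-eYFP, 700 cells/well, incubated overnight at 37 deg C, then exposed to compound overnight at 37 deg C. Inhibition of Vif-mediated degradation read as increased yellow fluorescence (Ex 488/Em 500-530) by laser-scanning cytometry.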

Compound	outcome
CN1C[C@@H](CO)C=C2c3cccc4[nH]cc(c34)CC21 (some centres not stated)	inactive
c1cc2c(cc1[C@H]1OC[C@@H]3[C@H]1CO[C@H]3c1ccc3c(c1)OCO3)OCO2	inactive
CC(C)[C@]1(NC(=O)[C@@H]2C=C3c4cccc5[nH]cc(c45)C[C@H]3N(C)C2)O[C@@]2(O)C3CCCN3C(=O)[C@H](Cc3ccccc3)N2C1=O (some centres not stated)	inactive
COC1=C[C@H]2[C@H]3Cc4ccc(OC)c(O)c4[C@@]2(CCN3C)CC1=O	inactive
CN(C)C1C(=O)C(C(N)=O)=C(O)[C@@]2(O)C(=O)C3=C(O)c4c(O)cccc4[C@@](C)(O)C3C[C@@H]12 (some centres not stated)	inactive
CN1Cc2c(ccc3c2OCO3)C2C(O)Cc3cc4c(cc3C21)OCO4 (configuration not stated)	inactive
COC(C)C(O)(C(=O)OC1=CCN2CC[C@H](O)[C@H]12)C(C)C (some centres not stated)	inactive
COc1cc2c(cc1OC)-c1c(O)c(OC)cc3c1[C@H](C2)N(C)CC3	inactive

molecular target: Estrogen receptor (Homo sapiens) (UniProt P03372); test: qHTS assay for small molecule antagonists of estrogen receptor alpha signaling (AID 588513; active = well fitted curve in the direction sought with a large enough effect in the signal ratio, with a control signal flat, not every such curve was filed as active; the % refers to the signal ratio); conditions: ER-alpha-UAS-bla HEK293, beta-lactamase ratio, antagonist mode; series mostly up to 76.9 µM
Sequence (P03372 whole entry, looked up): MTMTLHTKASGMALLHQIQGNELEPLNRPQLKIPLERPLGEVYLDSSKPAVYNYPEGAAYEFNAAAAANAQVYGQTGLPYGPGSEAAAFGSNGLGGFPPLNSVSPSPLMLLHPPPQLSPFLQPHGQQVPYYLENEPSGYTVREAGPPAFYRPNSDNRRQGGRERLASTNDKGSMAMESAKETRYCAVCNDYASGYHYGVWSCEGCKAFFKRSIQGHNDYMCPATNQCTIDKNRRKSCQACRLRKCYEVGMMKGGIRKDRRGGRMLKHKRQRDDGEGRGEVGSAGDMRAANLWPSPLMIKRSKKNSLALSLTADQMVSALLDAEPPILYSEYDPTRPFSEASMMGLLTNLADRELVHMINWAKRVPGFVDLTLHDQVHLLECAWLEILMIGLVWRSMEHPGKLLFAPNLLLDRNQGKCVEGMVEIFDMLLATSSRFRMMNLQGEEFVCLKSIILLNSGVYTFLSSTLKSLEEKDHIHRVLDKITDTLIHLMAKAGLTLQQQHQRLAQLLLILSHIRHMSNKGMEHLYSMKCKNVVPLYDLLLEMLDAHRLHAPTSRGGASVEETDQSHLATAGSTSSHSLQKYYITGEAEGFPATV
Summary of the method: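 Antagonist-mode qHTS in ER-alpha-UAS-bla HEK 293 cells: compound titration, 0.5nM estradiol for 18 h, CCF4 fluorescence, Hill-derived IC50.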

Compound	Potency
C/C(=N\NC(=O)Nc1cc(F)cc(F)c1)c1ncccc1C(=O)O	inactive
CCCC1COC(Cn2cncn2)(c2ccc(Cl)cc2Cl)O1 (configuration not stated)	inactive
Cc1cnc(C2=NC(C)(C(C)C)C(=O)N2)c(C(=O)O)c1 (configuration not stated)	inactive
O=S(=O)(c1ccc(O)cc1)c1ccc(O)cc1	inactive
CCOP(=O)(O)C(N)=O	inactive
CCOc1nc(NC)nc(NC(=O)NS(=O)(=O)c2ccccc2C(=O)OC)n1	inactive
COc1ccc(O)c(C(C)(C)C)c1	inactive
CCOP(=S)(OCC)SCC(=O)NC(C)C	inactive
NS(=O)(=O)C(F)(F)C(F)(F)C(F)(F)C(F)(F)C(F)(F)C(F)(F)C(F)(F)C(F)(F)F	inactive
Clc1ccc([C@]2(Cn3cncn3)C[C@@H](Br)CO2)c(Cl)c1	inactive
CCOP(=O)(SC(C)CC)SC(C)CC (configuration not stated)	inactive
CNC(=O)Oc1cccc2c1OC(C)(C)C2O (configuration not stated)	inactive
C/C(=N\C(N)=O)N(C)Cc1ccc(Cl)nc1	inactive
O=S1OC[C@@H]2[C@H](CO1)[C@@]1(Cl)C(Cl)=C(Cl)[C@]2(Cl)C1(Cl)Cl (some centres not stated)	inactive
FC(F)(F)c1ccc(OCCCOc2c(Cl)cc(OCC=C(Cl)Cl)cc2Cl)nc1	inactive
C=CCC1=C(C)[C@@H](OC(=O)[C@@H]2[C@@H](C=C(C)C)C2(C)C)CC1=O	inactive

Compound	Potency
Cc1ccccc1C(=O)Nc1cccc(OC(C)C)c1	inactive
CCOC1Oc2ccc(OS(C)(=O)=O)cc2C1(C)C (configuration not stated)	inactive
Nc1ccc([N+](=O)[O-])cc1Cl	inactive
CCCCC(CC)C(=O)Cl (configuration not stated)	inactive
CCNc1nc(NC(C)(C)C)nc(SC)n1	inactive
CCOP(=O)(OCC)SCSCC	inactive
CCOP(=O)(OCC)SCSC(C)(C)C	inactive
CNC(=O)Oc1ccc(N(C)C)c(C)c1	inactive
COC(=O)c1ccccc1CS(=O)(=O)NC(=O)Nc1nc(OC)cc(OC)n1	inactive
Cc1cc(Cl)ccc1OCC(=O)O	inactive
CCOP(=S)(OCC)Oc1cnc2ccccc2n1	inactive
CCOP(=S)(S)OCC	inactive
CCCCN(CC)C(=O)SCCC	inactive
O=[N+]([O-])c1ccc(Oc2ccc(C(F)(F)F)cc2[N+](=O)[O-])cc1	inactive
C/C=C(\C)C(=O)O[C@H]1C[C@@H](OC(C)=O)[C@@]2(C(=O)OC)CO[C@H]3[C@@H](O)[C@@](C)([C@]45O[C@@]4(C)[C@H]4C[C@@H]5O[C@@H]5OC=C[C@@]54O)[C@H]4[C@]1(CO[C@]4(O)C(=O)OC)[C@@H]32	inactive
C=CC1(C)OC(=O)N(c2cc(Cl)cc(Cl)c2)C1=O (configuration not stated)	inactive
